# A number with no mark means an inactive call.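 The calls were made as follows: active = inhibition of the reporter signal at or above 50%; inactive = inhibition below 50%.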
# Assay: TLR3 IRF3 reporter activation blockers – cell-based, poly I:C stimulus, luciferase, 10K MLSCN set, primary screen (AID 602277)
# Conditions: HEK293-TLR3 RL24 IRF3 luciferase reporter, at 10 µM, active compounds read high
row,Structure (SMILES),inhibition [%]
1,CCN1CCN(C(CNC(=O)c2ccc3c(c2)OCO3)c2cccnc2)CC1 (stereo not given),-1.81
2,Cc1cccnc1-n1c(CCN2C(=O)c3ccccc3C2=O)nc2ccccc2c1=O,2.5
3,COc1cc2c(N3CCOCC3)cc(O)c(CC(=O)Nc3ccccc3)c2cc1OC,7.05
4,Cc1ccc(-c2nc3cc(NC(=O)C(C)C)ccc3o2)cc1C,12.7
5,Cc1ccc(-c2nnc(N3CCN(C(=O)CN4C(=O)c5ccccc5C4=O)CC3)c3ccccc23)cc1,12.9
6,Cc1cccc(OCC(=O)N(Cc2cccs2)C2CCS(=O)(=O)C2)c1C (stereo not given),16.1
7,CCN(CC)C(=O)Cn1c(=O)n(Cc2ccccc2Cl)c2c1c(=O)n(C)c(=O)n2C,10.3
8,CCOc1ccccc1NC(=O)CCSc1nc2n[nH]c(C)c2c(=N)n1-c1ccccc1Cl,5.23
9,COc1ccc(N2C(=O)CCC(C(=O)N3CCCCC3)C2c2ccc(OC)c(OC)c2)cc1 (stereo not given),21.7
10,COCCNC(=O)C(c1ccc(O)cc1)N(Cc1ccco1)C(=O)CCC(=O)Nc1nccs1 (stereo not given),14.7
11,C=CCN1C(=O)C2(/C(=C(\O)c3ccc4c(c3)OCCO4)C(=O)C(=O)N2CCCOC)c2ccccc21 (stereo not given),21.2
12,COc1cc2[nH]c(=O)c(C(=O)NCCCN3CCCCC3)c(O)c2cc1OC,-9.38
13,CCc1[nH]nc2c1C1(CCN(C(=O)OCc3ccccc3)CC1)C(C#N)=C(N)O2,13.6
14,O=C(Nc1cccc2ccccc12)N1CCN(c2ccccc2)CC1,15.2
15,CC(=O)N1CCC(N(C(=O)Nc2ccc(C)c(C)c2)C2CCCC2)CC1,15
16,O=C1CCCc2nc(N3CCCCC3)sc21,-85.2
17,C=CCOc1ccc(C2/C(=C(\O)c3c(C)[nH]c(C(=O)OC)c3C)C(=O)C(=O)N2CCN(C)C)cc1 (stereo not given),26.6
18,Cc1cc(NC(=O)c2cccc(S(=O)(=O)N3CC(c4ccccc4)CC3=O)c2)no1 (stereo not given),25.9
19,CCN(CCCNC(=O)CC1Oc2ccc(C)cc2NC1=O)Cc1ccccc1 (stereo not given),30.7
20,CN1CCc2nc(SCCOc3ccccc3)c(C#N)cc2C1,2.79

row,Structure (SMILES),inhibition [%]
1,COc1ccc(S(=O)(=O)N2CCC(C(=O)Nc3c(F)cccc3F)CC2)cc1,1.61
2,Cc1nc2ccc(NC(=O)NCc3ccco3)cc2s1,-83.4
3,CCNc1ccc(C(=O)OCC)cc1NC(=O)c1cc(S(=O)(=O)N2CCOCC2)ccc1C,-25.5
4,CC1CCN(c2nc3c(c(=O)n(C)c(=O)n3C)n2Cc2ccccc2)CC1,15.2
5,O=C(Oc1cc2oc(=O)c3c(c2cc1Cl)CCCC3)c1ccco1,7.41
6,CCOC(=O)CNC(=O)CSc1nc(N)cc(N)n1,8.68
7,CCCC(=O)C1=C(N(C)c2ccccc2)CC(C)(C)C(C(=O)OC)C1=O (stereo not given),33.4
8,CCOC(=O)c1ccc(N2C(=O)CC(N(C)CCc3ccc(OC)c(OC)c3)C2=O)cc1 (stereo not given),25.6
9,COc1ccc(C2=NOC(C(=O)NC3CCCCC3)C2)cc1OC (stereo not given),20.1
10,CCOC(=O)c1cc(CC)sc1NC(=O)CCC(=O)O,26.5
11,O=C(C1CCN(c2nnc(-n3cccc3)s2)CC1)N1CCOCC1,18
12,Cn1cc(Br)c(C(=O)NC2CCCCC2)n1,5.88
13,CC1NC2(C(=O)N(Cc3ccccc3)c3ccccc32)C2C(=O)N(c3ccccc3)C(=O)C12 (stereo not given),26
14,O=C1CC(N2CCN(C3CCc4ccccc4C3)CC2)C(=O)N1c1ccccc1 (stereo not given),28.1
15,CCCOc1cccc(C(=O)Nc2cc(NC(=O)c3ccco3)ccc2OC)c1,-15
16,Cn1c(SCC(=O)Nc2ccc3c(c2)OCO3)nnc1-c1cnccn1,24.2
17,CC1CCN(S(=O)(=O)c2cccc(C(=O)Nc3ccccn3)c2)CC1,23.9
18,CC(=O)Nc1ccc(N=Cc2nc(-c3ccc(C)cc3)oc2O)cc1,-2.56
19,CN(C(=O)C1CCCO1)c1nnc(-c2ccncc2)s1 (stereo not given),-17.4
20,CCOC(=O)c1[nH]c(C)c(C(=O)NC)c1C,27.6

# From PubChem BioAssay
